Results published in PubChem BioAssay (NCI).
The panel holds about 83,000 compounds, 20% with a hit somewhere; the sample as a whole holds those more often.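 In brief: 96-well plates, 48 h treatment, single concentration, percent growth endpoint.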 The source made the active and inactive calls. The calls were made as follows: active = growth percent below 10; inactive = the rest.

Columns and labels:
Assay in all cases: NCI-60 one-dose screen, 48 h (100 = growth as untreated, 0 = no growth, -100 = all killed)
Details in all cases: 10 µM unless noted
HCT-15 colon = tested on: HCT-15 colon
HT29 colon = tested on: HT29 colon
SNB-75 CNS = tested on: SNB-75 CNS
SNB-19 CNS = tested on: SNB-19 CNS
U251 CNS = tested on: U251 CNS
PC-3 prostate = tested on: PC-3 prostate
SK-MEL-5 melanoma = tested on: SK-MEL-5 melanoma
UACC-62 melanoma = tested on: UACC-62 melanoma
LOX IMVI melanoma = tested on: LOX IMVI melanoma
SK-MEL-28 melanoma = tested on: SK-MEL-28 melanoma

Measured: growth

COC(=O)C1=CCC(n2cnc3c(N)ncnc32)O1 (stereo not given)
inactive: HCT-15 colon 109% | HT29 colon 103% | SNB-75 CNS 98.1% | SNB-19 CNS 104% | U251 CNS 104% | PC-3 prostate 98% | SK-MEL-5 melanoma 104% | UACC-62 melanoma 92.8% | LOX IMVI melanoma 96.4% | SK-MEL-28 melanoma 115%

O=CN1N=C(c2ccc(Nc3ccnc4cc(Cl)ccc34)cc2)CC1c1ccc(Cl)cc1 (stereo not given)
inactive: HCT-15 colon 16.4% | SNB-19 CNS 44.5% | U251 CNS 27.6% | PC-3 prostate 32.3% | UACC-62 melanoma 28.7% | LOX IMVI melanoma 32% | SK-MEL-28 melanoma 39.2%
active: HT29 colon 5.55% | SNB-75 CNS 4.26% | SK-MEL-5 melanoma -27.4%

Cc1ccc2nc(-c3ccc(N(C)C)c(Br)c3)cn2c1
inactive: HCT-15 colon 33.9% | HT29 colon 72.8% | SNB-75 CNS 103% | SNB-19 CNS 99.4% | U251 CNS 49.1% | PC-3 prostate 53.7% | SK-MEL-5 melanoma 77.9% | UACC-62 melanoma 66.6% | LOX IMVI melanoma 56.3% | SK-MEL-28 melanoma 93.3%

CC[N+](CCCCCCCCCC[N+](CC)(c1ccccn1)c1ccccn1)(c1ccccn1)c1ccccn1
inactive: HCT-15 colon 58.6% | SNB-19 CNS 13.3% | SK-MEL-28 melanoma 15.1%
active: HT29 colon -34% | SNB-75 CNS 6.81% | U251 CNS 6.56% | PC-3 prostate 2.94% | SK-MEL-5 melanoma -72.4% | UACC-62 melanoma 0.363% | LOX IMVI melanoma -54.4%

CS(=O)(=O)N1CCN(Cc2cc3nc(-c4cccc5[nH]ncc45)nc(N4CCOCC4)c3s2)CC1 (tested in a mixture with another compound)
inactive: HCT-15 colon 14.2% | SNB-19 CNS 28% | U251 CNS 30.5% | LOX IMVI melanoma 18.8% | SK-MEL-28 melanoma 10.6%
active: HT29 colon 9.57% | SNB-75 CNS -3.36% | PC-3 prostate 6.61% | SK-MEL-5 melanoma -0.161% | UACC-62 melanoma -13.5%

O=C(COc1cccc(/C=C2\Oc3ccc4ccccc4c3C2=O)c1)c1ccc(Cl)cc1
inactive: HCT-15 colon 72.4% | HT29 colon 103% | SNB-75 CNS 90.5% | SNB-19 CNS 92% | U251 CNS 61.5% | PC-3 prostate 77.5% | SK-MEL-5 melanoma 89.3% | UACC-62 melanoma 82.8% | LOX IMVI melanoma 10.6% | SK-MEL-28 melanoma 113%

COc1cnc2c(c1)C(=O)c1c-2n(CCCN2CCC(O)CC2)c(=O)c2cc(F)ccc12
active: HCT-15 colon 7.5% | HT29 colon -20.6% | SNB-75 CNS -16.9% | U251 CNS -28.4% | PC-3 prostate 3.1% | SK-MEL-5 melanoma -98.9% | UACC-62 melanoma -40.8% | LOX IMVI melanoma -70.3%
inactive: SNB-19 CNS 14% | SK-MEL-28 melanoma 13.2%

COC(=O)C1CCN(S(=O)(=O)c2ccc(-c3ccccc3)cc2)CC1
inactive: HCT-15 colon 110% | HT29 colon 109% | SNB-75 CNS 87.8% | SNB-19 CNS 98.5% | U251 CNS 111% | PC-3 prostate 90.3% | SK-MEL-5 melanoma 107% | UACC-62 melanoma 98.2% | LOX IMVI melanoma 107% | SK-MEL-28 melanoma 105%

Cc1ccc(/C=C/C(=O)c2ccc(F)cc2)s1
inactive: HCT-15 colon 67.3% | HT29 colon 43.5% | SNB-75 CNS 90.9% | SNB-19 CNS 88% | U251 CNS 51.6% | PC-3 prostate 63.8% | SK-MEL-5 melanoma 90.6% | UACC-62 melanoma 72.7% | LOX IMVI melanoma 58.3% | SK-MEL-28 melanoma 105%

O=C(c1ccccc1)C(CN1CCCCC1)c1ccccc1 (stereo not given)
inactive: SNB-75 CNS 63.4% | SNB-19 CNS 78.5% | U251 CNS 15.9% | PC-3 prostate 49.8% | SK-MEL-5 melanoma 58.8% | UACC-62 melanoma 25.8% | SK-MEL-28 melanoma 58.8%
active: HCT-15 colon -22% | HT29 colon -13.4% | LOX IMVI melanoma -94.9%

COc1c(O)cc2c(c1CC=C(C)C)OC(=O)c1c(cc(O)c(CC=C(C)C)c1O)O2
inactive: HCT-15 colon 44.1% | HT29 colon 86.9% | SNB-75 CNS 49.7% | SNB-19 CNS 48.4% | U251 CNS 27.2% | PC-3 prostate 24.5% | SK-MEL-5 melanoma 40.8% | UACC-62 melanoma 67.2% | SK-MEL-28 melanoma 80.5%
active: LOX IMVI melanoma -27.5%

O=C(Nc1nc2ccc(OC(F)(F)F)cc2s1)c1ccc(F)cc1
inactive: HCT-15 colon 12% | HT29 colon 15.7% | SNB-75 CNS 73.7% | SNB-19 CNS 12.3% | PC-3 prostate 12.4% | LOX IMVI melanoma 11.3% | SK-MEL-28 melanoma 33.5%
active: U251 CNS 6.58% | SK-MEL-5 melanoma -7.36% | UACC-62 melanoma 7.77%

O=C(Oc1ccccc1)C(Br)C(Br)c1ccccc1 (stereo not given)
inactive: HCT-15 colon 95.4% | HT29 colon 54.5% | SNB-75 CNS 110% | SNB-19 CNS 104% | U251 CNS 75.7% | PC-3 prostate 55.4% | SK-MEL-5 melanoma 106% | UACC-62 melanoma 101% | LOX IMVI melanoma 82.2% | SK-MEL-28 melanoma 111%

CCN(CC)CCSc1ncnc2c1cnn2-c1ccc(S(N)(=O)=O)cc1
inactive: HCT-15 colon 89% | HT29 colon 85.7% | SNB-75 CNS 108% | SNB-19 CNS 107% | U251 CNS 92.9% | PC-3 prostate 85.7% | SK-MEL-5 melanoma 79.1% | UACC-62 melanoma 92.7% | LOX IMVI melanoma 87% | SK-MEL-28 melanoma 92.8%

C1=C(Cc2ccccc2)n2cnc3ncnc(c32)S1
inactive: HCT-15 colon 71.8% | HT29 colon 55.7% | SNB-75 CNS 45.8% | SNB-19 CNS 94.1% | U251 CNS 78.8% | PC-3 prostate 78.2% | SK-MEL-5 melanoma 86.1% | UACC-62 melanoma 54.5% | SK-MEL-28 melanoma 103%
active: LOX IMVI melanoma 9.31%

COc1cc(C2=NN(C=O)C(c3cccc(Nc4ccnc5cc(Cl)ccc45)c3)C2)cc(OC)c1OC (stereo not given)
inactive: HCT-15 colon 52.4% | HT29 colon 22% | SNB-75 CNS 74.3% | SNB-19 CNS 76.2% | U251 CNS 66.8% | PC-3 prostate 42.7% | SK-MEL-5 melanoma 68.1% | UACC-62 melanoma 96.4% | LOX IMVI melanoma 54.5% | SK-MEL-28 melanoma 90.6%

CCOC(=O)C1C(=O)NC(C(=O)OCC)(C(=O)OCC)C1CC (stereo not given)
inactive: HCT-15 colon 92.8% | HT29 colon 111% | SNB-75 CNS 107% | SNB-19 CNS 105% | U251 CNS 105% | PC-3 prostate 92.9% | SK-MEL-5 melanoma 101% | UACC-62 melanoma 98.1% | LOX IMVI melanoma 95.6% | SK-MEL-28 melanoma 123%

CCOC(=O)c1cnc2c(C)cc(C)cc2c1NCCCN(C)C
inactive: HCT-15 colon 28.2% | HT29 colon 13.1% | SNB-75 CNS 51.1% | SNB-19 CNS 42.4% | U251 CNS 28.3% | PC-3 prostate 22% | SK-MEL-5 melanoma 46.5% | UACC-62 melanoma 46.7% | LOX IMVI melanoma 23.2% | SK-MEL-28 melanoma 76.2%

CC1C(=O)NC2=Nc3ccccc3C(=O)NN21 (stereo not given)
inactive: HCT-15 colon 108% | HT29 colon 103% | SNB-75 CNS 86.7% | SNB-19 CNS 107% | U251 CNS 101% | PC-3 prostate 92.4% | SK-MEL-5 melanoma 94.5% | UACC-62 melanoma 92.2% | LOX IMVI melanoma 95.4% | SK-MEL-28 melanoma 120%

NS(=O)(=O)c1cc(C2(O)NC(=O)c3ccccc32)ccc1Cl (stereo not given)
inactive: HCT-15 colon 104% | HT29 colon 98.4% | SNB-75 CNS 91.4% | SNB-19 CNS 104% | U251 CNS 103% | PC-3 prostate 91.7% | SK-MEL-5 melanoma 115% | UACC-62 melanoma 103% | LOX IMVI melanoma 98.8% | SK-MEL-28 melanoma 116%

O=C(CNC(=O)c1cccc2ccccc12)Nc1ccccc1Oc1cccc(O)c1
inactive: HCT-15 colon 22.6% [5 µM] | HT29 colon 14.8% [5 µM] | SNB-19 CNS 38% [5 µM] | U251 CNS 14.3% [5 µM] | PC-3 prostate 28.1% [5 µM] | SK-MEL-5 melanoma 26.4% [5 µM] | UACC-62 melanoma 44.9% [5 µM] | LOX IMVI melanoma 33.4% [5 µM] | SK-MEL-28 melanoma 57.3% [5 µM]
active: SNB-75 CNS 4.28% [5 µM]

CN1CCC[C@@H]1CCO[C@](C)(c1ccccc1)c1ccc(Cl)cc1
active: SK-MEL-5 melanoma -100%
inactive: HCT-15 colon 62.2% | HT29 colon 17.3% | SNB-75 CNS 52.3% | SNB-19 CNS 99.5% | U251 CNS 64.3% | PC-3 prostate 66.2% | UACC-62 melanoma 37.2% | LOX IMVI melanoma 70.7% | SK-MEL-28 melanoma 44.3%

CCN(CC)c1ccc(C(=C2C=CC(=[N+](CC)Cc3cccc(S(=O)(=O)O)c3)C=C2)c2ccc(N(CC)Cc3cccc(S(=O)(=O)O)c3)cc2)cc1
active: PC-3 prostate -3.18%
inactive: HCT-15 colon 85.1% | HT29 colon 12.8% | SNB-75 CNS 33.2% | SNB-19 CNS 56.9% | U251 CNS 20.8% | SK-MEL-5 melanoma 54% | UACC-62 melanoma 63.8% | LOX IMVI melanoma 35.4% | SK-MEL-28 melanoma 30.3%

COC(=O)[C@H](Cc1cn(C)cn1)NC(=O)[C@H](C)NC(=O)Nc1cc(C(F)(F)F)cc(C(F)(F)F)c1
active: HT29 colon -67.5% [100 µM] | SNB-75 CNS -78.3% [100 µM] | SNB-19 CNS -82.5% [100 µM] | U251 CNS -93.8% [100 µM] | PC-3 prostate -83.7% [100 µM] | SK-MEL-5 melanoma -95.4% [100 µM] | UACC-62 melanoma -93% [100 µM] | LOX IMVI melanoma -81% [100 µM] | SK-MEL-28 melanoma -94.4% [100 µM]
inactive: HCT-15 colon 37.7% [100 µM]

CCOC(=O)CCN(c1c(Cl)ssc1=O)C(C)C
inactive: HCT-15 colon 113% | HT29 colon 102% | SNB-75 CNS 97.8% | SNB-19 CNS 109% | U251 CNS 101% | PC-3 prostate 101% | SK-MEL-5 melanoma 97.7% | UACC-62 melanoma 97.8% | LOX IMVI melanoma 94.4% | SK-MEL-28 melanoma 93.4%

COc1ccc2c(c1)sc1nc(-c3ccc(N(C)C)cc3)cn12
inactive: HCT-15 colon 116% | HT29 colon 113% | SNB-75 CNS 162% | SNB-19 CNS 95.3% | U251 CNS 98.3% | PC-3 prostate 60.6% | SK-MEL-5 melanoma 108% | UACC-62 melanoma 104% | LOX IMVI melanoma 113% | SK-MEL-28 melanoma 144%

COc1cc(C(=O)/C=C/c2cccc(Nc3ccnc4cc(Cl)ccc34)c2)cc(OC)c1OC
inactive: SNB-75 CNS 16.4% | SNB-19 CNS 20.3% | UACC-62 melanoma 22.5%
active: HCT-15 colon -32.1% | HT29 colon -90% | U251 CNS -90.9% | PC-3 prostate -12.7% | SK-MEL-5 melanoma -45.5% | LOX IMVI melanoma -85.8% | SK-MEL-28 melanoma -39.2%
